Results reported in the supplement of paper PMC7411054.
Counter-ions that a name gives are not always drawn.

Legend:
Details in all cases: treatment time: 24 h
A549-ACTB-RAB5A = experiment: phenotypically active (imaging signature differs from DMSO and reproducible) at any of 0.3-9 uM (binary (1 = active, 0 = inactive)); higher = active
In short: (§1)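 Two criteria together defined phenotypic activity: deviation and reproducibility. Deviation meant ≥3 of 4 wells beyond the 95th percentile of Euclidean distances in solvent control wells, and reproducibility meant a median replicate Pearson correlation above the 95th percentile of non-replicates. Wells had been treated for 24 h at 0.3, 1, 3 or 9 µM in fifteen gene-edited A549, HepG2 and WPMY1 reporter lines before live imaging.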

A549-CANX-COX4 = experiment: as above
In short: as §1

A549-GM130-SQSTM1 = experiment: as above
In short: as §1

A549-TP53BP1-CLTA = experiment: as above
In short: as §1

A549-TUBA1B-RELA = experiment: as above
In short: as §1

HepG2-ACTB-RAB5A = experiment: as above
In short: as §1

HepG2-CANX-COX4 [1] = experiment: as above
In short: as §1

HepG2-GM130-SQSTM1 [2] = experiment: as above
In short: as §1

HepG2-TP53BP1-CLTA = experiment: as above
In short: as §1

HepG2-TUBA1B-RELA [3] = experiment: as above
In short: as §1

WPMY1-ACTB-RAB5A [4] = experiment: as above
In short: as §1

WPMY1-CANX-COX4 = experiment: as above
In short: as §1

WPMY1-GM130-SQSTM1 [5] = experiment: as above
In short: as §1

WPMY1-TP53BP1-CLTA = experiment: as above
In short: as §1

WPMY1-TUBA1B-RELA = experiment: as above
In short: as §1

HepG2-CANX-COX4 [6] = experiment: lowest phenotypically active concentration; higher = less potent
In short: as §1

HepG2-GM130-SQSTM1 [7] = experiment: as above
In short: as §1

HepG2-TUBA1B-RELA [8] = experiment: as above
In short: as §1

WPMY1-ACTB-RAB5A [9] = experiment: as above
In short: as §1

WPMY1-GM130-SQSTM1 [10] = experiment: as above
In short: as §1

Structure (SMILES)	phenotypically active (A549-ACTB-RAB5A)	phenotypically active (A549-CANX-COX4)	phenotypically active (A549-GM130-SQSTM1)	phenotypically active (A549-TP53BP1-CLTA)	phenotypically active (A549-TUBA1B-RELA)	phenotypically active (HepG2-ACTB-RAB5A)	phenotypically active (HepG2-CANX-COX4 [1])	phenotypically active (HepG2-GM130-SQSTM1 [2])	phenotypically active (HepG2-TP53BP1-CLTA)	phenotypically active (HepG2-TUBA1B-RELA [3])	phenotypically active (WPMY1-ACTB-RAB5A [4])	phenotypically active (WPMY1-CANX-COX4)	phenotypically active (WPMY1-GM130-SQSTM1 [5])	phenotypically active (WPMY1-TP53BP1-CLTA)	phenotypically active (WPMY1-TUBA1B-RELA)	lowest phenotypically active concentration (HepG2-CANX-COX4 [6]) [µM]	lowest phenotypically active concentration (HepG2-GM130-SQSTM1 [7]) [µM]	lowest phenotypically active concentration (HepG2-TUBA1B-RELA [8]) [µM]	lowest phenotypically active concentration (WPMY1-ACTB-RAB5A [9]) [µM]	lowest phenotypically active concentration (WPMY1-GM130-SQSTM1 [10]) [µM]
CS(=O)(=O)c1ccc(-c2nnc(/C=C/c3nnc(-c4ccc(C#N)cc4)o3)n2-c2ccccc2Cl)nc1	0 (inactive)	0 (inactive)	0 (inactive)	0 (inactive)	0 (inactive)	0 (inactive)	0 (inactive)	0 (inactive)	0 (inactive)	0 (inactive)	0 (inactive)	0 (inactive)	0 (inactive)	1 (active)	0 (inactive)					
CN1C/C(=C/c2ccc(B(O)O)cc2)C(=O)/C(=C/c2ccc(B(O)O)cc2)C1		1 (active)		1 (active)		1 (active)	1 (active)	1 (active)	1 (active)	1 (active)	1 (active)	1 (active)	1 (active)	1 (active)	1 (active)	3	3	3	3	≤ 0.3
C#C[C@]1(OC(C)=O)CC[C@H]2[C@@H]3CCC4=C[C@@H](OC(C)=O)CC[C@@H]4[C@H]3CC[C@@]21C [ethynodiol diacetate]		0 (inactive)		0 (inactive)		0 (inactive)	0 (inactive)	0 (inactive)	0 (inactive)	0 (inactive)	0 (inactive)	0 (inactive)	0 (inactive)	0 (inactive)	0 (inactive)					
COc1cc2nccc(Oc3ccc(NC(=O)NC4CC4)c(Cl)c3)c2cc1C(N)=O [lenvatinib]		0 (inactive)		0 (inactive)		0 (inactive)	0 (inactive)	0 (inactive)	0 (inactive)	0 (inactive)	1 (active)	0 (inactive)	0 (inactive)	0 (inactive)	0 (inactive)				1	
Cc1cc(C(C)(C)C)c(O)c(C)c1CC1=NCCN1 [oxymetazoline]		0 (inactive)		0 (inactive)		0 (inactive)	0 (inactive)	0 (inactive)	0 (inactive)	0 (inactive)	0 (inactive)	0 (inactive)	1 (active)	0 (inactive)	0 (inactive)					3
C[C@H]1O[C@H](O[C@H]2[C@H](O)[C@@H](O)[C@@H](O[C@H]3[C@H](O)[C@@H](O)[C@H](O)O[C@@H]3CO)O[C@@H]2CO)[C@H](O)[C@@H](O)[C@@H]1N[C@H]1C=C(CO)[C@@H](O)[C@H](O)[C@H]1O [Acarbose]		0 (inactive)		0 (inactive)		0 (inactive)	0 (inactive)	0 (inactive)	0 (inactive)	0 (inactive)	0 (inactive)	0 (inactive)	0 (inactive)	0 (inactive)	0 (inactive)					
Cc1c2oc3c(C)ccc(C(=O)NC4C(=O)NC(C(C)C)C(=O)N5CCCC5C(=O)N(C)CC(=O)N(C)C(C(C)C)C(=O)OC4C)c3nc-2c(C(=O)NC2C(=O)NC(C(C)C)C(=O)N3CCCC3C(=O)N(C)CC(=O)N(C)C(C(C)C)C(=O)OC2C)c(N)c1=O (stereo not given) [Actinomycin D]		1 (active)		1 (active)		1 (active)	1 (active)	1 (active)	1 (active)	1 (active)	1 (active)	1 (active)	1 (active)	1 (active)	1 (active)	≤ 0.3	≤ 0.3	≤ 0.3	≤ 0.3	≤ 0.3
COc1cc2ncn(-c3cc(OCc4ccccc4C(F)(F)F)c(C(N)=O)s3)c2cc1OC		1 (active)		1 (active)		1 (active)	1 (active)	1 (active)	1 (active)	1 (active)	1 (active)	1 (active)	0 (inactive)	1 (active)	1 (active)	≤ 0.3	≤ 0.3	≤ 0.3	≤ 0.3	
COc1cc([C@@H]2c3cc4c(cc3[C@@H](O[C@@H]3O[C@@H]5CO[C@@H](C)O[C@H]5[C@H](O)[C@H]3O)[C@H]3COC(=O)[C@H]23)OCO4)cc(OC)c1O [etoposide]		1 (active)		1 (active)		1 (active)	1 (active)	1 (active)	1 (active)	1 (active)	1 (active)	1 (active)	1 (active)	1 (active)	1 (active)	1	1	1	1	1
Oc1ccc(Nc2nc(-c3ccc(Cl)cc3)cs2)cc1		1 (active)		1 (active)		0 (inactive)	1 (active)	1 (active)	0 (inactive)	0 (inactive)	1 (active)	1 (active)	1 (active)	1 (active)	1 (active)	9	9		3	3
OC(CCN1CCCCC1)(c1ccccc1)C1CCCCC1 (stereo not given) [trihexyphenidyl]		0 (inactive)		0 (inactive)		0 (inactive)	0 (inactive)	0 (inactive)	0 (inactive)	0 (inactive)	0 (inactive)	0 (inactive)	0 (inactive)	0 (inactive)	0 (inactive)					
Cc1ccc(S(=O)(=O)/C=C/C#N)cc1		0 (inactive)		0 (inactive)		0 (inactive)	0 (inactive)	0 (inactive)	0 (inactive)	0 (inactive)	0 (inactive)	1 (active)	1 (active)	0 (inactive)	0 (inactive)					9
Cc1nc(NC(=O)N2CCC[C@H]2C(N)=O)sc1-c1ccnc(C(C)(C)C(F)(F)F)c1 [alpelisib]		1 (active)		1 (active)		1 (active)	1 (active)	1 (active)	1 (active)	1 (active)	0 (inactive)	1 (active)	1 (active)	1 (active)	1 (active)	≤ 0.3	1	1		3
Nc1nc(N)nc(-c2cc(Cl)ccc2Cl)n1 [Irsogladine maleate]		0 (inactive)		0 (inactive)		0 (inactive)	0 (inactive)	0 (inactive)	0 (inactive)	0 (inactive)	0 (inactive)	0 (inactive)	0 (inactive)	0 (inactive)	0 (inactive)					
CCCCC1C(=O)N(c2ccccc2)N(c2ccc(O)cc2)C1=O (stereo not given) [oxyphenbutazone]		0 (inactive)		0 (inactive)		0 (inactive)	0 (inactive)	0 (inactive)	0 (inactive)	0 (inactive)	0 (inactive)	0 (inactive)	0 (inactive)	0 (inactive)	1 (active)					
CCN(CC)CCCC(C)Nc1ccnc2cc(Cl)ccc12 (stereo not given) [chloroquine]		0 (inactive)		1 (active)		1 (active)	1 (active)	1 (active)	1 (active)	1 (active)	1 (active)	1 (active)	1 (active)	1 (active)	1 (active)	9	3	1	3	3
O=c1cc(-c2cccc3c2Sc2ccccc2S3)oc(N2CCOCC2)c1		0 (inactive)		0 (inactive)		1 (active)	1 (active)	1 (active)	1 (active)	1 (active)	1 (active)	1 (active)	1 (active)	1 (active)	0 (inactive)	3	9	9	3	9
N#Cc1c(NC(=O)c2cccc3ccccc23)sc2c1CCCC2		1 (active)		1 (active)		1 (active)	1 (active)	1 (active)	1 (active)	1 (active)	1 (active)	1 (active)	1 (active)	1 (active)	1 (active)	≤ 0.3	≤ 0.3	≤ 0.3	≤ 0.3	≤ 0.3
CC[C@H](C)[C@H](NC(=O)OCc1ccccc1)C(=O)N[C@@H](CCC(=O)OC(C)(C)C)C(=O)N[C@@H](C)C(=O)N[C@H](C=O)CC(C)C		1 (active)		1 (active)		1 (active)	1 (active)	1 (active)	1 (active)	1 (active)	1 (active)	1 (active)	1 (active)	1 (active)	1 (active)	≤ 0.3	≤ 0.3	≤ 0.3	≤ 0.3	≤ 0.3
Nc1cc(C(F)(F)F)c(-c2cc(N3CCOCC3)nc(N3CCOCC3)n2)cn1 [buparlisib]		1 (active)		1 (active)		1 (active)	1 (active)	1 (active)	1 (active)	1 (active)	1 (active)	1 (active)	1 (active)	1 (active)	1 (active)	1	3	3	3	1
Nc1nc2ccc(OC(F)(F)F)cc2s1 [riluzole]		0 (inactive)		0 (inactive)		0 (inactive)	0 (inactive)	0 (inactive)	0 (inactive)	0 (inactive)	0 (inactive)	0 (inactive)	0 (inactive)	0 (inactive)	0 (inactive)					
O=c1[nH]cc(F)c(=O)[nH]1 [5-Fluorouracil]		1 (active)		1 (active)		1 (active)	1 (active)	1 (active)	1 (active)	1 (active)	0 (inactive)	0 (inactive)	0 (inactive)	1 (active)	0 (inactive)	3	3	3		
NCCNS(=O)(=O)c1cccc2cnccc12 [H-9 dihydrochloride]		0 (inactive)		0 (inactive)		0 (inactive)	0 (inactive)	0 (inactive)	0 (inactive)	0 (inactive)	1 (active)	0 (inactive)	0 (inactive)	0 (inactive)	0 (inactive)				9	
N#Cc1c(O)c2c(-c3ccc(-c4ccccc4O)cc3)csc2[nH]c1=O		0 (inactive)		0 (inactive)		0 (inactive)	0 (inactive)	0 (inactive)	0 (inactive)	0 (inactive)	0 (inactive)	0 (inactive)	0 (inactive)	0 (inactive)	0 (inactive)					
